Screening data (PubChem BioAssay)
Shown are actives, neighbours in structure and some others; about 1.3% of the full set was active somewhere.
PriA SSB inh: K. pneumoniae PriA-SSBct interaction inhibition; AlphaScreen SSBct-PriA binding, biotinylated peptide; inhibition, % at 33 µM; actives 0.6% (n = 430,000); AID 1272365; in the data active = inhibition mostly above about 37%, no sharp cut-off; inactive = mostly below about 20%;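 note: plate controls were negative control peptide for no effect and reference peptide for full effect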
CCHF vOTU inh-1: blocks the CCHF virus ovarian tumor domain protease. actives 0.55% (n = 370,000). CCHFV vOTU protease, Pep-AMC fluorescence. AID 651958. inhibition, % at 11.5 µM; note: 0% = vehicle wells with enzyme and 100% = no enzyme wells
DUSP3 inh: inhibitors of human VHR1 phosphatase (DUSP3). P51452. recombinant VHR phosphatase, pNPP absorbance. inhibition, % at 13.3 µM. actives 0.52% (n = 290,000); in the data active = inhibition above about 50%
Target sequence (P51452 whole entry, looked up): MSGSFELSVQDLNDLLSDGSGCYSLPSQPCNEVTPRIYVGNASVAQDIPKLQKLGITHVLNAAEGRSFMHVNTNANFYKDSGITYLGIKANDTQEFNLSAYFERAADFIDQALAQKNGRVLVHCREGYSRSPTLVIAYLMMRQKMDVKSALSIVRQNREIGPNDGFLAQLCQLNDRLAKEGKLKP
TcdB inh: blocks C. difficile toxin B glycohydrolase activity; P18177; TcdB glycohydrolase enzymatic assay, plate reader; inhibition, % at 9.99 µM; actives 0.24% (n = 350,000); AID 652162; in the data active = inhibition above about 10%
SARS 3CLpro inh: SARS-CoV 3CLpro protease inhibition | AID 1706 | P0C6X7 | inhibition, % at 6 µM | actives 0.14% (n = 290,000) | recombinant SARS-CoV 3CLpro, quenched FRET peptide cleavage; in the data active = inhibition above about 12%
BH1578 lux ind: inducers of Vibrio cholerae quorum light production without autoinducers | V. cholerae BH1578 lux reporter, luminescence, 6 h | activation, % at 18.7 µM | actives 0.16% (n = 350,000) | AID 588436; in the data active = activation mostly above about 9.7%, no sharp cut-off
CCHF vOTU inh-2: CCHFV vOTU protease inhibition, confirmation | inhibition, % at 11.5 µM | Recombinant CCHFV vOTU, Pep-AMC fluorescence | shares compounds with CCHF vOTU inh-1 | actives 17% (n = 1,900) | AID 686976
Starred values were filed as active, the others as inactive. Cut-off read from the data, not from the text of the source, unless noted: active = inhibition above about 30%; inactive = the rest.

CCOc1ccc(CCN2C(=S)N([C@@H](Cc3ccccc3)CN3CCCC3CN3C(=S)NC[C@@H]3Cc3ccccc3)C[C@@H]2Cc2ccc(O)cc2)cc1 (stereo partly specified) was read as CCHF vOTU inh-1 30*, TcdB inh -2 and CCHF vOTU inh-2 -5.
For COc1ccc(CC(=O)NCC(c2ccsc2)N2CCCC2)cc1OC (stereo unspecified) the results were PriA SSB inh -11.
Screening CCC(C)(C)n1nnnc1C(c1cccnc1)N1CCN(c2cccc(C(F)(F)F)c2)CC1 (stereo unspecified) returned PriA SSB inh -12, CCHF vOTU inh-1 30*, DUSP3 inh 39, SARS 3CLpro inh -6, BH1578 lux ind inactive and CCHF vOTU inh-2 3.
Screening CCOC(=O)/C(C#N)=C1/C=CN(Cc2ccccc2)C=N1 returned PriA SSB inh 5, CCHF vOTU inh-1 30*, DUSP3 inh 25, SARS 3CLpro inh 3, BH1578 lux ind -1 and CCHF vOTU inh-2 -1.
`CCC(=NCC1CCCO1)c1c(O)n(Cc2ccccc2)c(=O)[nH]c1=O` (stereo unspecified) gave PriA SSB inh -3, CCHF vOTU inh-1 33*, DUSP3 inh 20, SARS 3CLpro inh 1, BH1578 lux ind inactive and CCHF vOTU inh-2 -5.
`Cc1ccc(CNc2ccc(O)cc2)cc1` gave PriA SSB inh 53, CCHF vOTU inh-1 63*, DUSP3 inh -9, SARS 3CLpro inh 5, BH1578 lux ind -10 and CCHF vOTU inh-2 72*.
`Clc1ccc(-c2cccnc2)nn1` gave PriA SSB inh 7.
For CCc1noc(C)c1C(=O)N(C)CC(=O)Nc1ccccc1C(F)(F)F the results were PriA SSB inh -5, CCHF vOTU inh-1 36*, TcdB inh 1, BH1578 lux ind 0 and CCHF vOTU inh-2 -1.
Screening O=C(NCCn1nc(-c2ccncc2)c2c1CCCC2)c1ccco1 returned PriA SSB inh 0.
For Cc1cc(C(=O)Nc2nnc(-c3ccc(Br)s3)o2)n(C)n1 the results were PriA SSB inh -5.
`CC(C)(C)NC(=O)C(c1ccc(-c2ccccc2)cc1)n1c(=O)c(-c2ccco2)nc2ccccc21` (stereo unspecified) gave CCHF vOTU inh-1 32*, TcdB inh 0 and CCHF vOTU inh-2 -14.
Screening COC(=O)N1CCc2ccc(NC(=O)Cc3c(C)noc3C)cc2C1 returned PriA SSB inh -2.
O=C1CC(NCc2ccncc2)C(=O)N1c1ccc(Cl)cc1 (stereo unspecified) was read as PriA SSB inh 8, CCHF vOTU inh-1 6, DUSP3 inh 19, SARS 3CLpro inh -6 and BH1578 lux ind 0.
CC(=O)[C@@H]1[C@@H]2C(=O)N(c3ccc(F)c(Cl)c3)C(=O)[C@@H]2C2c3ccccc3C=CN21 (stereo partly specified) was read as CCHF vOTU inh-1 95*, DUSP3 inh 36, SARS 3CLpro inh 1 and CCHF vOTU inh-2 75*.
Screening Cc1cc(C)cc(N(CC(=O)Nc2ccc(C(F)(F)F)cc2)S(=O)(=O)c2c(C)[nH]c(=O)[nH]c2=O)c1 returned PriA SSB inh -4, CCHF vOTU inh-1 33*, DUSP3 inh -31, TcdB inh 0, SARS 3CLpro inh 10, BH1578 lux ind 0 and CCHF vOTU inh-2 -13.
`CCOC(=O)/C=C1\CN(Cc2cc(OC)c(OC)c(OC)c2)S(=O)(=O)c2ccccc21` gave PriA SSB inh 5, CCHF vOTU inh-1 5, DUSP3 inh 28, TcdB inh 1, SARS 3CLpro inh -1 and BH1578 lux ind -2.
O=C(Nc1cccc(C(F)(F)F)c1)C(c1ccccc1)n1cccc1 (stereo unspecified) was read as PriA SSB inh -7.
For N#C/C(=C\c1ccc(O)c(O)c1)C(=O)N1CCCC1 the results were PriA SSB inh -17, CCHF vOTU inh-1 3, DUSP3 inh 15, TcdB inh 1, SARS 3CLpro inh -1 and BH1578 lux ind 2.
